Consider 21 compounds from PubChem BioAssay (NCI).

The panel holds about 79,000 compounds, 15% with a hit somewhere; the sample as a whole holds those more often. Values without a mark were called inactive. Active and inactive are the calls of the source. Rule as the data show it: active = growth inhibition above about 70%; inactive = the rest.

Experiment [1] in a line: NCI Yeast Anticancer Drug Screen. Data for the rad50 strain (AID 155).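 Also: 0% = growth of vehicle-only cultures of the same strain.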 As to conditions: S. cerevisiae rad50 strain growth inhibition; at 50.0 µM; active compounds read high. The essentials:
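Genetically altered yeast (DNA repair pathway); compound treatment; growth inhibition vs vehicle ctrl.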

Experiment [2] in a line: NCI Yeast Anticancer Drug Screen. Data for the mec2-1 strain (AID 157). As to conditions: S. cerevisiae mec2-1 strain, at 50.0 µM, active compounds read high. The essentials:
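Strain: mec2-1 (DNA repair/cell cycle alteration). Compound exposure, then growth measured; inhibition expressed relative to vehicle.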

Experiment [3] is described as follows: NCI Yeast Anticancer Drug Screen. Data for the sgs1 mgt1 strain (AID 161).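 Also: 0% = growth of cultures given vehicle only.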 The settings on record: S. cerevisiae sgs1 mgt1 strain, at 50.0 µM, active compounds read high. The essentials:
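Test agents were incubated with a DNA-repair-mutant yeast strain. Growth was then read and compared against vehicle-treated controls.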

Experiment [4] is described as follows: NCI Yeast Anticancer Drug Screen. Data for the cln2 rad14 strain (AID 165).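 Also: 0% = growth equal to vehicle treated cultures.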 The settings on record: S. cerevisiae cln2 rad14 strain, at 50.0 µM, active compounds read high. The essentials:
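Compounds are applied to the cln2 rad14 yeast strain, and growth is then compared with that of vehicle-treated cultures to give inhibition.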

Experiment [5] is described as follows: NCI Yeast Anticancer Drug Screen. Data for the bub3 strain (AID 167). The settings on record: S. cerevisiae bub3 mutant strain, at 50.0 µM, active compounds read high. The essentials:
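Yeast carrying a defined mutation is treated with each compound, and growth is compared with that of vehicle-exposed cells to give inhibition.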

Experiment [6] in a line: NCI Yeast Anticancer Drug Screen. Data for the mlh1 rad18 strain (AID 175). The settings on record: S. cerevisiae mlh1 rad18 strain growth inhibition; at 50.0 µM; active compounds read high. The essentials:
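Read-out is yeast growth inhibition, calculated against vehicle-only controls. The compound was applied to a strain engineered with DNA damage repair alterations.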

For `NC(=S)NNC(=O)c1ccccc1`, the growth inhibition is -16.7% in experiment [1]; -10.6% in experiment [2]; -2.25% in experiment [3]; 9.65% in experiment [4]; 6.75% in experiment [5]; -2.55% in experiment [6].

For the compound `CCCn1c(C)nc2cc(C(F)(F)F)cc(N)c21`, the growth inhibition in experiment [1] was 14.3%; in experiment [2], 11.4%; in experiment [3] it was 1.55%; in experiment [4], -35.4%; in experiment [5] it was 17.9%; in experiment [6], 5.5%.

As for `C1CCC(N=C2N(C3CCCCC3)C(=NC3CCCCC3)N2C2CCCCC2)CC1`, the growth inhibition was 4.7% in experiment [1]; -28.3% in experiment [2]; -7.2% in experiment [3]; -19.6% in experiment [4]; -20.6% in experiment [5]; -4.35% in experiment [6].

In the case of `COC/C=C(\C)CC/C=C(\C)CCC=C(C)C`, the growth inhibition in experiment [1] was -8.2%; in experiment [2] it was 0.95%; in experiment [3], -1.2%; in experiment [4], 22.6%; in experiment [5], -27.3%; in experiment [6], 2.95%.

On to `COc1ccc(NC(=O)C(=O)Cc2ccc([N+](=O)[O-])c([N+](=O)[O-])c2CC(=O)C(=O)Nc2ccc(OC)cc2OC)c(OC)c1`, for which the growth inhibition in experiment [1] was 0.35%; in experiment [2], -36.1%; in experiment [3], -44%; in experiment [4], 17.8%; in experiment [5], 6.15%; in experiment [6], 8.05%.

For `NC(=O)CNCc1ccccc1`, the growth inhibition in experiment [1] was 0.3%; in experiment [2] it was -3.75%; in experiment [3], 12.7%; in experiment [4], -52%; in experiment [5], 0.25%; in experiment [6], 4.25%.

Consider `COc1ccc(N=C2c3cc([N+](=O)[O-])ccc3-c3c2cccc3[N+](=O)[O-])cc1`, for which the growth inhibition in experiment [1] is -5.25%; in experiment [2], -8.25%; in experiment [3], -4.1%; in experiment [4] it was -20.6%; in experiment [5] it was 3.45%; in experiment [6] it was -7.2%.

As for `NNC(=O)c1nnc(N)o1`, the growth inhibition in experiment [1] is -11.6%; in experiment [2] it was -12.1%; in experiment [3] it was 7.25%; in experiment [4], -9.45%; in experiment [5] it was -11.7%; in experiment [6], 6.45%.

Turning to `CCOC(=O)C1=C(C)N(c2ccccc2)C2=C(C(=O)N(c3ccccc3)C2c2ccccc2)C1c1ccccc1` (stereo unspecified), the growth inhibition in experiment [1] is 9.9%; in experiment [2] it was -13.8%; in experiment [3], 9.25%; in experiment [4], 15%; in experiment [5], -21.7%; in experiment [6], 7.2%.

Consider `C=C(N1CCCCC1)N1CCCCC1`, for which the growth inhibition is -2.75% in experiment [1]; -25.1% in experiment [2]; -9.15% in experiment [3]; -46.5% in experiment [4]; -15.9% in experiment [5]; -11.4% in experiment [6].

Turning to `OC1(C#Cc2ccccc2)c2ccccc2C(O)(C#Cc2ccccc2)c2ccccc21` (stereo unspecified), the growth inhibition in experiment [1] is 9.95%; in experiment [2], -11.8%; in experiment [3], 1.6%; in experiment [4], 14.1%; in experiment [5], -10.3%; in experiment [6] it was 10.1%.

As for `COc1ccc(CCCc2cc3c(cc2OC)OCO3)cc1`, the growth inhibition is 5.6% in experiment [1]; -4.1% in experiment [2]; 15.5% in experiment [3]; -8.65% in experiment [4]; 35.6% in experiment [5]; 12.2% in experiment [6].

Regarding `CN1C2=C(CC3=C1CC(C)(C)CC3=O)C(=O)CC(C)(C)C2`, the growth inhibition in experiment [1] was -18.6%; in experiment [2] it was -12.9%; in experiment [3], -20.1%; in experiment [4] it was -4.25%; in experiment [5], -27.6%; in experiment [6] it was -34.7%.

On to `CC[O-].CC[O-].O=Nc1ccc2cc([O-])ccc2c1.O=Nc1ccc2cc([O-])ccc2c1.[Ti+4]`, for which the growth inhibition in experiment [1] was 34.9%; in experiment [2], 44.9%; in experiment [3] it was 59.5%; in experiment [4] it was 45%; in experiment [5], 52.6%; in experiment [6], 15.9%.

With `[O-][n+]1c(/C=C/c2cccc3ccccc23)cccc1/C=C/c1cccc2ccccc12`, the growth inhibition is -8.6% in experiment [1]; 1% in experiment [2]; 42.8% in experiment [3]; 6.55% in experiment [4]; 29.4% in experiment [5]; 40.8% in experiment [6].

Turning to `CCOC(=O)NC(NC(=O)OCC)c1ccc(Cl)cc1Cl`, the growth inhibition in experiment [1] was -11.7%; in experiment [2] it was -4.55%; in experiment [3], -11.6%; in experiment [4], 5.9%; in experiment [5] it was 7.2%; in experiment [6], 7.8%.

`COC(=O)C1=CCS(=O)(=O)C1`: the growth inhibition in experiment [1] was -7.45%; in experiment [2], -7.8%; in experiment [3], -4.3%; in experiment [4], 6.1%; in experiment [5], 15%; in experiment [6] it was -9.5%.

With `NC1=NS(=O)(=O)c2ccccc21`, the growth inhibition in experiment [1] is 14.8%; in experiment [2], -11.7%; in experiment [3], 3.1%; in experiment [4], -48.7%; in experiment [5], -1.35%; in experiment [6] it was -1.55%.

As to `Cc1cc(NCCN(C)C)nc(Nc2ccc(Cl)cc2)n1`, the growth inhibition was 50.8% in experiment [1]; 19.4% in experiment [2]; 31.6% in experiment [3]; -13.9% in experiment [4]; 10.9% in experiment [5]; 54.8% in experiment [6].

`CN(C)c1nc(=NCc2cccs2)ss1`: the growth inhibition in experiment [1] was 71.2% (active); in experiment [2], 46.3%; in experiment [3] it was 77.5% (active); in experiment [4], 45.2%; in experiment [5], 60.5%; in experiment [6] it was 65.7%.

With `CCOC(=O)Cc1nc2ncncc2[nH]c1=O`, the growth inhibition in experiment [1] is 3.25%; in experiment [2] it was 12.2%; in experiment [3], -1.8%; in experiment [4], 15.3%; in experiment [5], 2.35%; in experiment [6], -7.85%.
